This excerpt belongs to a sample that is enriched for hits.
ROC1-CUL1 inh: inhibitors of human ROC1-CUL1 ubiquitin ligase activity; P62877+Q13616; in vitro K48 di-Ub FRET, acceptor:donor ratio, 45 min; inhibition, % at 10 µM; actives 0.6% (n = 140,000); in the data active means inhibition above about 25%
Target sequence (P62877 whole entry, looked up): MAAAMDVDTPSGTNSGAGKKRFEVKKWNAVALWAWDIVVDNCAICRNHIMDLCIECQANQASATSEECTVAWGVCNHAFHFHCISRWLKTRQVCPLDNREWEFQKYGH
Target sequence (Q13616 whole entry, looked up): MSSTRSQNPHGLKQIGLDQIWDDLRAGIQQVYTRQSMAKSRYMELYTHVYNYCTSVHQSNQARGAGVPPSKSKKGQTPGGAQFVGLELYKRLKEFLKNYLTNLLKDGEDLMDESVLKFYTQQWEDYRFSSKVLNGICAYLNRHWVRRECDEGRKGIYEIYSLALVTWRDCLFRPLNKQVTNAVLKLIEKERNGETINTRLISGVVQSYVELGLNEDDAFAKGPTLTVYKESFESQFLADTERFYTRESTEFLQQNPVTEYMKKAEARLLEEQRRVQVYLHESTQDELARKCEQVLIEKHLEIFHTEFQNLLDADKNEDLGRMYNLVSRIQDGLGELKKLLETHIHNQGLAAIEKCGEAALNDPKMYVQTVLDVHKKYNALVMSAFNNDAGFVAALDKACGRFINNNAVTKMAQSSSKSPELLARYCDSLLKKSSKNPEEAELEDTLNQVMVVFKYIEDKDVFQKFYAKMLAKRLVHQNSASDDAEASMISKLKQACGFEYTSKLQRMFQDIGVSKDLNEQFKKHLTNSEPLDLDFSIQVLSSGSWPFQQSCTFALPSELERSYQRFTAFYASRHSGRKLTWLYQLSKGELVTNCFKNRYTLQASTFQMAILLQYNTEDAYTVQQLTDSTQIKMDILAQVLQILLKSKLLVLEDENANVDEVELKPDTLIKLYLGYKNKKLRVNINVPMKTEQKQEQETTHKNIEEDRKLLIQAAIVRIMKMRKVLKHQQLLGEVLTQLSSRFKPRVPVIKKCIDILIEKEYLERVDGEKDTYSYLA
An asterisk follows results filed as active.

SMILES | ROC1-CUL1 inh
Cc1cccc(-c2nc(C#N)c(NCc3ccccc3Cl)o2)c1 | 2
Cc1cccc(N=C2NC(=O)/C(=C\c3ccc(OCc4ccccc4)cc3)S2)c1 | -1
O=C1NC(=S)N(c2cccc(Cl)c2Cl)C(=O)/C1=C/c1ccc(N2CCOCC2)cc1 | 29*
CC(C)(C)C(=O)N1CCN(c2ccnc3cc(Cl)ccc23)CC1 | 7
CCN(CC)C(=O)NC(=O)c1ccccc1 | -6
CCOc1cc(C2C3=C(CCCC3=O)OC(=N)C2C#N)ccc1OCC(=O)Nc1ccc(C(=O)OC)cc1 (centres undefined) | 0
Cc1cc(/C=C2/C(=O)NC(=S)N(c3ccc(F)cc3)C2=O)c(C)n1-c1ccc(O)cc1 | 10
O=C1c2ccccc2-c2ncccc21 | -7
CS(=O)(=O)N(CC(=O)N1CCN(c2ccc(F)cc2)CC1)c1ccc(F)c(F)c1 | -13
C(=C\c1cccnc1)/c1ccc(/C=C/c2cccnc2)cc1 | 0
C=CCN1C(=O)/C(=C\c2cccc(OC)c2OC)C(=O)NC1=S | -6
Cn1c(C2CCCC(=O)C2)cc2ccccc21 (centres undefined) | 3
COC(=O)C1=C(C(=O)OC)C(CCc2ccccc2)N(c2ccccc2)C(C(=O)OC)=C1C(=O)OC (centres undefined) | 10
C/C(=C\C(=O)NNC(=O)CCC1CCCCC1)C(=O)O | -1
CCOc1cc(/C=C2\C(=O)NN(c3ccccc3)C2=O)cc(Cl)c1OCCOc1ccc(C)cc1C | 14
CN(C)c1ccc(/C=N/N=C(\Cc2nc3ccccc3[nH]2)c2ccccc2)cc1 | -4
COc1ccc(C(=C(Cl)Cl)c2ccc(OC)c(C)c2)cc1C | 7
COc1ccc(/C=C2/C(=O)NN(c3ccc(I)cc3)C2=O)cc1 | 2
O=C(O)c1cc2cc(Br)ccc2oc1=O | 10
CC#CCN1C(=O)NC(CCCc2ccccc2)(C2CCN(CC3CC=CCC3)CC2)C1=O (centres undefined) | -2
O=C(O)COc1ccc(Br)cc1/C=C1/SC(=O)N(CC(=O)N2CCCC2)C1=O | -9
COc1cc(NS(=O)(=O)c2ccc(NS(=O)(=O)c3ccccc3)cc2)nc(OC)n1 | -5
CCOC(=O)c1ncn(C(C)(C)CO)c1N | -7
Cc1ccc(NC(=O)c2ccccc2Cl)nc1 | -2
CCc1nn(CC(=O)NCCc2ccc(OC)cc2OC)c(=O)c2cc3sccc3n12 | -1
SMILES | ROC1-CUL1 inh
CCOc1ccc(CCNCc2c(C(=O)O)c(C)n(Cc3ccccc3F)c2C)cc1 | 0
O=C(/C=C/c1ccco1)Nc1ccc2oc(-c3ccccc3Br)nc2c1 | -2
C=CCn1c(-c2ccc(NC(=O)COC)cc2)c[n+]2ccccc12 | 0
CN(CCc1cnn(C)c1)C(=O)c1cc(NC(=O)c2ccccc2)cc2ncn(C3CCCC3)c12 | -7
Cc1ccccc1C(=O)Nc1sc2c(c1C(=O)O)CCC(C(C)(C)C)C2 (centres undefined) | -4
Cc1ccc(NS(=O)(=O)c2ccccc2)c(O)c1 | 11
COc1ccc(CNc2c(F)c(F)c3nc4c(cc3c2F)c(-c2ccccc2)nn4C)cc1 | 96*
CCC(=O)Nc1cc(Cl)ccc1C | 2
CC(=O)c1c(C)oc2c1cc(NS(=O)(=O)c1ccc(Br)cc1)c1ccccc12 | 3
Cc1cc(/C=C2/C(=O)NC(=S)N(c3ccc(Br)cc3)C2=O)c(C)n1-c1ccccc1 | 8
COc1cc(CNCCN2CCCCC2=O)ccc1OCC(O)CN1CCOCC1 (centres undefined) | 4
CCOC(=O)c1ccc(-c2ccc(/C=C3/C(=N)N4N=C(c5ccc(C)cc5)SC4=NC3=O)o2)cc1 | 2
NC(=O)c1ccccc1NC(=O)/C=C/c1ccccc1Cl | 2
Cc1cccc(Cn2c(=O)n(CCCC(=O)NCc3ccccc3Cl)c(=O)c3ccccc32)c1 | -3
Cc1ccccc1CC1(CO)CCCN(C(=O)CN2CCOC2=O)C1 (centres undefined) | 2
COc1ccc(-n2nnc(C(=O)N3CCOCC3)c2C)cc1Cl | -2
COC(=O)c1ccccc1NC(=O)c1nc(-c2ccccc2)n(-c2ccccc2)n1 | -4
Cc1ccc(N2C(=O)/C(=C/c3ccc(N4CCN(C)CC4)o3)C(=O)NC2=S)cc1 | -4
CCOC(=O)c1cc(-c2ccc(C(c3c(C)[nH][nH]c3=O)c3c(C)[nH][nH]c3=O)o2)ccc1Cl | 67*
COc1ccc(CNc2c(F)c(F)c3nc4snc(C)c4cc3c2F)cc1 | -6
O=C1C(=O)c2ccccc2/C1=C\c1cccs1 | 6
Cc1ccc(CC(=O)N2N=C3CCCCC3C2(O)C(F)(F)F)cc1 (centres undefined) | 2
O=C1C=C2c3ccccc3-c3ccccc3N2C(=O)C1c1ccccc1 (centres undefined) | 5
O=C(Nc1nc2ccccc2s1)C(C(F)(F)F)C(F)(F)F | 74*
COc1ccc(C(=O)O)cc1S(=O)(=O)NC1CC1 | -3
SMILES | ROC1-CUL1 inh
c1ccc(-c2cc3ccc4cccc2n43)cc1 | -1
Cc1cc(C)nc(NS(=O)(=O)c2ccc(NC(=O)c3ccc(Cl)cc3Cl)cc2)n1 | -5
CN1c2cccc3cccc(c23)N(C)C1c1cccs1 | 78*
CCOc1cc(/C=C2\SC(=S)N(c3cccc(Cl)c3)C2=O)ccc1OCC(=O)O | 33*
O=C1C(=O)c2c(C(=O)c3ccccc3)coc2C(Cl)=C1Cl | 89*
CCCC(C(=O)O)N1C(=O)/C(=C/C(C)=C/c2ccccc2)SC1=S (centres undefined) | 29*
Cc1ccc(C(=O)O)cc1-n1c(C)ccc1C | 96*
CCOC(=O)c1cc(-c2ccc(/C=C3/C(=O)NN(c4ccccc4)C3=O)o2)ccc1Cl | -2
CC1CCN(CC(=O)n2c3ccccc3c3ccccc32)CC1 | 3
COC(=O)COc1ccc2c(=O)c(Oc3ccccc3)c(C)oc2c1 | -6
O=C(O)c1ccccc1-c1occ(C(=O)c2ccccc2)c1C(=O)O | 9
COC(=O)c1ccc(C(=O)OC)c(NC(=O)CN(C)C)c1 | 51*
O=C1CCC(=O)N1c1cccc(Cl)c1 | 8
COc1ccccc1CNc1c(F)c(F)c2nc3snc(C)c3cc2c1F | 87*
O=C(COc1cccc(Br)c1)N/N=C/c1cccs1 | -3
CCCCCCCCCOc1ccc(C#CC(=O)O)cc1 | 99*
O=C1CSC2=NC3=C(CCC/C3=C\c3ccc(Br)cc3)C(c3ccc(Br)cc3)N12 (centres undefined) | 11
CC(=O)C(C(C)=O)C1=C(Cl)C(=O)C(=O)c2c(C(=O)c3ccc(C)cc3)coc21 | 79*
C=CCNC(=S)NCc1ccncc1 | 4
COc1cc(/C=C2\SC(=S)N(c3cccc(C(F)(F)F)c3)C2=O)ccc1OCC(=O)O | -2
CCOC(=O)C(NC(=O)Nc1ccc(S(=O)(=O)Nc2ccc(OC)nn2)cc1)(OCC)C(F)(F)F (centres undefined) | 2
CC(=O)Oc1ccc(CC(=NC(=O)c2cccc(Br)c2)C(=O)Nc2ccc(C(=O)O)cc2)cc1 | -7
Cc1ccc(NC(=S)Nc2ccc3nsnc3c2)cc1 | 66*
